Compound activity deposited in PubChem BioAssay by Broad Institute.
This is one part of a sample in which hits are shown more often than they occur.
CD40 NFkB inh: CD40 pathway inhibition in BL2 cells. 83,000 compounds, 0.94% hits. BL2 NF-kB luciferase reporter, CD40L-induced, 4 h. AID 1053188. inhibition, % at 10 µM;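 active = mean inhibition of at least 50% with a set share of replicates also reaching that level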;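 also: 0% = neutral control wells and 100% = IKK inhibitor VII at 50 µM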
* hit, by the source's call; [ ] = remark or other dose.

For CCC(=O)Nc1ccc2c(c1)C(=O)N(C)C[C@H](OC)[C@H](C)CN(Cc1nccs1)[C@@H](C)CO2 the results were CD40 NFkB inh -4[25 µM].
Screening C[C@@H]1CN([C@H](C)CO)C(=O)c2ccccc2-c2ccccc2CO[C@@H]1CN(C)C(=O)c1cc(Cl)cc(Cl)c1 returned CD40 NFkB inh 66*[25 µM].
`C[C@H](CO)N1C[C@H](C)[C@H](CN(C)S(=O)(=O)c2ccccc2)OCc2ccccc2-c2c(n(C)c3ccccc23)C1=O` gave CD40 NFkB inh 6.
CNC[C@H]1OCCCC[C@H](C)Oc2ccc(NC(=O)Nc3ccc(OC)cc3)cc2C(=O)N([C@H](C)CO)C[C@@H]1C was read as CD40 NFkB inh -12[25 µM].
For CCOC(=O)c1cc2c(ccn2C)n1Cc1ccc(C#N)cc1 the results were CD40 NFkB inh 55*.
CC(C)NC(=O)Nc1ccc2c(c1)C(=O)N(C)C[C@H](C)[C@@H](CN(C)C(=O)NC(C)C)O2 was read as CD40 NFkB inh 4.
CO[C@H]1CN(C)C(=O)c2ccc(NC(=O)C3CCOCC3)cc2OC[C@H](C)N(CC2CC2)C[C@H]1C was read as CD40 NFkB inh -5.
Screening O=C1C=C(NCCc2cc(Br)c(O)c(Br)c2)C(=O)c2ncccc21 returned CD40 NFkB inh 32.
For COc1ccc(S(=O)(=O)Nc2ccc3c(c2)C(=O)N([C@@H](C)CO)C[C@@H](C)[C@H](CN(C)Cc2ccc(C(F)(F)F)cc2)OCCCC[C@H](C)O3)cc1 the results were CD40 NFkB inh 28[25 µM].
For C[C@H]1CN([C@@H](C)CO)C(=O)c2ccccc2-c2ccccc2CO[C@@H]1CN(C)C(=O)c1cc(Cl)cc(Cl)c1 the results were CD40 NFkB inh 15[25 µM].
CNC[C@@H]1Oc2c(NS(C)(=O)=O)cccc2C(=O)N(C)C[C@H]1C was read as CD40 NFkB inh 13.
`CN1c2ccc(-c3cccc(F)c3)cc2[C@@H]2[C@@H](CCN2C(=O)Cc2ccccc2)[C@H]1CO` gave CD40 NFkB inh -14[25 µM].
CC(=O)N(C)C[C@@H]1Oc2c(NS(C)(=O)=O)cccc2C(=O)N(C)C[C@H]1C was read as CD40 NFkB inh 3.
`Cc1nc(-c2ccc(F)cc2)c(CC(=O)N(C)CC(=O)Nc2ccccc2Cl)s1` gave CD40 NFkB inh 53*.
For CN1c2ccc(-c3cccc(F)c3)cc2[C@@H]2[C@@H](CCN2C(=O)c2ccc3c(c2)OCO3)[C@@H]1CO the results were CD40 NFkB inh 28[25 µM].
N#Cc1c(NCCCO)nc(NCc2ccccc2)c2c1CCN(Cc1ccccc1)C2 was read as CD40 NFkB inh -1.
Cc1noc(C)c1NC(=O)Nc1ccc2c(c1)CC(=O)N([C@H](C)CO)C[C@@H](C)[C@@H](CN(C)S(=O)(=O)c1cccs1)O2 was read as CD40 NFkB inh -1[25 µM].
Screening C[C@@H]1CN(C)C(=O)c2cccnc2O[C@@H]1CN(C)S(C)(=O)=O returned CD40 NFkB inh -5.
`Cn1cnc(S(=O)(=O)N2CC[C@H]3[C@H](CO)Nc4ccc(-c5ccccc5F)cc4[C@H]32)c1` gave CD40 NFkB inh -10[25 µM].
Screening O=C1S/C(=C\c2ccc(N3CCOCC3)o2)C(=O)N1Cc1ccc(F)cc1 returned CD40 NFkB inh 82*.
Screening CC(=O)N(CC1CCC1)C[C@H]1N[C@H](CO)[C@@H]1c1ccc(C2=CCCC2)cc1 returned CD40 NFkB inh -6[25 µM].
`CC(C)NC(=O)N(C)C[C@@H]1Oc2ccc(NS(C)(=O)=O)cc2CC(=O)N(C)C[C@H]1C` gave CD40 NFkB inh 3.
For S=C(NC1CC1)N1CCc2ccccc2C1 the results were CD40 NFkB inh 8.
Screening COc1ccc(-c2ccc3c(c2)[C@H]2[C@H](CCN2C(=O)C2CC2)[C@@H](CO)N3C)cc1 returned CD40 NFkB inh 53*.
Screening COc1cccc(-c2ccc([C@@H]3[C@H](CO)N4C(=O)CN(C(=O)C5CCCC5)C[C@@H]34)cc2)c1 returned CD40 NFkB inh 11.
For COc1ccc(OCC(=O)OCC(=O)N2C(C)CCCC2C)cc1 (centres undefined) the results were CD40 NFkB inh 7.
For O=C1c2cccc3c([N+](=O)[O-])ccc(c23)C(=O)N1Cc1cccnc1 the results were CD40 NFkB inh 84*.
Screening COC(=O)C(CCCN=C(N)N)NC(=O)CCCc1c(-c2ccccc2)[nH]c2c(F)cc(F)cc12 (centres undefined) returned CD40 NFkB inh 9[25 µM].
For Cc1cc(C)nc(NC(=O)CN2C(=O)c3ccccc3S2(=O)=O)n1 the results were CD40 NFkB inh 4.
`Cc1noc(C)c1S(=O)(=O)Nc1ccc2c(c1)CC(=O)N([C@H](C)CO)C[C@@H](C)[C@H](CN(C)C(=O)Nc1cccc3ccccc13)O2` gave CD40 NFkB inh -11[25 µM].
For COc1cc(C(=O)O[C@H]2CC(C)=CC[C@@]3(C)CC[C@@](O)(C(C)C)[C@H]23)ccc1O the results were CD40 NFkB inh 52*.
`CC(C)NC(=O)N1[C@H](CO)[C@@H](c2ccc(C#CC3CCCCC3)cc2)[C@@H]1C#N` gave CD40 NFkB inh 19.
`O=S(=O)(Nc1nc2ccccc2[nH]1)c1ccccc1` gave CD40 NFkB inh 10.
`NS(=O)(=O)c1ccc(N=Cc2c(O)[nH]c3ccccc23)cc1` gave CD40 NFkB inh -9[25 µM].
For COc1ccc(-c2cc(-c3ccccc3)c(-c3ccccc3)nn2)cc1 the results were CD40 NFkB inh -16.
Cc1noc(C)c1NC(=O)N[C@@H]1CC[C@H](CCNC(=O)C2CCCCC2)O[C@H]1CO was read as CD40 NFkB inh -5.
O=C1c2ccccc2-c2nc3ccccc3nc21 was read as CD40 NFkB inh -118.
COc1ccc(S(=O)(=O)N(C)C[C@@H]2OCc3ccccc3-c3c(n(C)c4ccccc34)C(=O)N([C@H](C)CO)C[C@H]2C)cc1 was read as CD40 NFkB inh 4.
For O=C(C[C@@H]1C[C@@H]2c3cc(NS(=O)(=O)c4ccccc4)ccc3O[C@@H]2[C@H](CO)O1)N1CCOCC1 the results were CD40 NFkB inh 10[25 µM].
`CCCCCN1C=CC(=C2C(=O)c3ccccc3C2=O)C=C1` gave CD40 NFkB inh 81*.
For C[C@@H](NC(=O)C[C@H]1C[C@H]2c3cc(NS(=O)(=O)c4ccc(F)cc4)ccc3O[C@H]2[C@H](CO)O1)c1ccccc1 the results were CD40 NFkB inh -7[25 µM].
CC1CCC(NC(=O)COC(=O)CSc2ccc(C(N)=O)cc2[N+](=O)[O-])CC1 (centres undefined) was read as CD40 NFkB inh 6.
`CC=Cc1ccc2n(c1=O)C[C@H]1[C@H](CO)[C@@H](C(=O)NCC3CC3)N(C(=O)C3CCOCC3)[C@@H]21` (mixture of isomers) gave CD40 NFkB inh -2[25 µM].
`Cc1ccc(S(=O)(=O)NC(C(=O)Oc2cc3oc(=O)cc(C)c3cc2Cl)C(C)C)cc1` (centres undefined) gave CD40 NFkB inh 29*.
For CN(C)C(=O)c1cccc(-c2cnc3c(NC=O)cc(-c4cccc(C(F)(F)F)c4)cn23)c1 the results were CD40 NFkB inh 65*.
`O=C1OC(OC(=O)c2cccnc2Nc2cccc(C(F)(F)F)c2)c2ccccc21` (centres undefined) gave CD40 NFkB inh 85*[25 µM].
`CC(=O)N1[C@@H]2CN(C(=O)NC(C)C)C[C@H]1C2c1ccccc1` (some centres undefined) gave CD40 NFkB inh -8.
Screening C[C@@H]1CN([C@H](C)CO)C(=O)c2ccccc2-c2ccccc2CO[C@@H]1CN(C)CC1CC1 returned CD40 NFkB inh -8[25 µM].
For COc1cccc(C#Cc2ccc([C@@H]3[C@H](C#N)N(C(=O)C4CC4)[C@H]3CO)cc2)c1 the results were CD40 NFkB inh -18.
Screening COc1ccc(S(=O)(=O)N(C)C[C@@H]2OCCCC[C@H](C)Oc3ccc(NC(=O)Nc4ccc(F)cc4)cc3C(=O)N([C@H](C)CO)C[C@H]2C)cc1 returned CD40 NFkB inh -4.
COc1ccc(S(=O)(=O)N(C)C[C@H]2OCc3ccccc3-c3c(n(C)c4ccccc34)C(=O)N([C@@H](C)CO)C[C@H]2C)cc1 was read as CD40 NFkB inh -8.
For O=C(c1ccc([N+](=O)[O-])o1)N1CCN(c2nc3c(Cl)cccc3s2)CC1 the results were CD40 NFkB inh 14.
Screening C[C@@H]1CCCn2cc(nn2)COCCNC1=O returned CD40 NFkB inh -10[25 µM].
